# Over roughly 25,000 sequences, “ln(normalized median fluorescence intensity)” has its median near 7.1; the highest 2% begin near 10. This excerpt belongs to a sample that is enriched for the highest values.
# Test system: PfSIP2 AP2 domain 1 (GST-tagged)
# Test: gcPBM binding intensity (ln(normalized median fluorescence intensity)); higher = stronger DNA binding
# Outline: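 The highest Masliner-normalised natural-log median intensity across replicate spots of either probe orientation is reported as binding intensity. GST-tagged P. falciparum DNA-binding domains expressed in E. coli were applied for 1 h to an Agilent 4 × 180k array of primer-extended double-stranded 36-bp intergenic genomic probes plus negative controls, and bound protein was detected with Alexa488 anti-GST antibody and scanned at 488 nm.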
row,Sequence,gcPBM binding intensity (ln)
1,AAGTATAGTCTTACATATATATATATATATATATAT [GTGCAC_negctrl_site280],9.42
2,ACAAAAAGTTACATACGTACGTAAAATTGTAATAAA [XGTACX_site2358],6.96
3,AAAATACACGCATACACACACACACCCACCCATATA [CACACA_site639],7.14
4,ATGGCATAAATATATGCACACACAAAAAAAAAAAAA [CACACA_site7902],7.06
5,ATAGTATCTGGTAGCTGTACGAGTCGTATAGTGCAG [XGTACX_site2542],8.25
6,AAAAATATAATATAATGTACACAAAAAAAAAAAAAT [XGTACX_site4914],7.13
7,TGAACTCACGAGCACACACACACATATATATATATA [CACACA_site8248],9.18
8,AATATATTTATGCTCATGCACTTTTTTTTTTTTTTT [GTGCAC_site9654],8.89
9,TTCTGTATACGGTGTGCACACAATTAAAAAAAAAAA [CACACA_site1416],9.47
10,ATATGTACAAGTTATACACACATGTACAGTTATATA [CACACA_site6706],7.11
11,CCATATTTAATAAAATGTACTCATTCTTTTATTTTA [XGTACX_site7802],7.11
12,TATATGTATGTTTGTGTGCACACATAAATATTATAT,8.48
13,ATATGTATATATATTTGTACGTAAAATGAAATCTAA [XGTACX_site213],7.45
14,CCATATTTCATTAATGAACACACAAAGAGGTATATA [CACACA_site8431],7.11
15,TGCTTTTCTTTTTGCACACTTATGCATATATATATA [CACACA_site2583],9.5
16,AAAACATTGTTGAACTGTTTTATTTATAAATATAAG [XGTACX_negctrl_site393],7.02
17,TATATTTATATCATCACACATTTTTTTTTTCTTTTT [CACACA_site6150],6.58
18,GGAAAAATATAATATGCATGTTATTATTTTTTTATA [TGCATGCA_site836],6.77
19,TGTATTAAAAATTTGGTGCAACTTTTACATAATAAT,10.5
20,TAAAAGAAATAAGGTGCACACATATACATATATATA [CACACA_site8037],11.8
21,AGGTGTCATAGATGCACACAAAAGTAACACGCACCT [CACACA_site4418],9.65
22,ACCTTTAATATATACACACACATAAAAAAAATATAT [CACACA_site1843],7.83
23,ATGGATTATACGTGCACACATATATACCAATAAATA [CACACA_site4524],10.5

row,Sequence,gcPBM binding intensity (ln)
1,TATTGTATCCTTAATGCATGCACCAAATAAAAAAAG [TGCATGCA_site541],11.1
2,TATACTTTATATATTTTGTATATATATTTTTTTTAT [TGCATGCA_negctrl_site530],7
3,AATTATGCACAAATCACACATATAAAATAAAAAGTG [CACACA_site4474],7.87
4,ATATGACATAAAACATGTACATGTTCATAAATATAT [XGTACX_site1923],7.07
5,TTTTTAAAATATTTAACACACAATTATAATGCATAA [CACACA_site3932],7.23
6,TTTTTTTTTTTGTGAGTGCACGTATGAAGAGAAAAA,10.8
7,AGTGATACTAATTTTTGTACGCATAAAAGAATATTC [XGTACX_site6055],6.97
8,ATTTATTTATTTAGCTGTACATTTATACAGAACGAT [XGTACX_site3336],7
9,TATAACTTTTTTATTACACACCTATGCAATATTATA [CACACA_site6570],7
10,ATAACATACATAACAACACACAATATTTATAGGTAT [CACACA_site6243],7.12
11,TACGTTATATACAACTGTACTTGGATAATTATTAAC [XGTACX_site5614],7.13
12,ATATATATATATATATGTACGTACTCAGTTATGCCT [XGTACX_site453],9.2
13,CATGTATGTACCATGGTGCAACAATATTTTTAACAA [GTGCAC_site9597],10.6
14,TTTTAACAAAAAAAAAGAAAAGAAAAGAAAATAATA [XGTACX_negctrl_site530],6.54
15,TTTTGTTTATTATGATTCAAAATGATTTTATCTTTG [TGCATGCA_negctrl_site425],6.71
16,TTTTTTATTAAATATATATAATAATAATAATTTGTA [CACACA_negctrl_site1719],6.88
17,ACATAAAATTGTTAAAAAATTGTATAAATAATACAT [XGTACX_negctrl_site557],6.81
18,ATGCAAAATAAAGAAGCACACAAAAATGAAATATAT [CACACA_site9217],7.2
19,TATATATATATATTCACACATAAATATATGCACCCA [CACACA_site4263],11.6
20,ATTTTTTTTTCTTTCGCACACGTGAAAGAATTTCTA [CACACA_site2052],7.13
21,AATAAATTGAAACACACACACACATATATATATATA [CACACA_site848],9.2
22,GCAAAGCACAAATATGCATGTAGATATAGAATAATG [TGCATGCA_site382],7.68
23,TATATATTATAAAATTGTACATATATTAAATTTTTT [XGTACX_site5852],6.93

# From the supplement of paper PMC11417369
